Experimental data from PubChem BioAssay AID1863 (Southern Research Specialized Biocontainment Screening …, 2009).
About 480 (0.16%) of roughly 300,000 compounds were called active.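 Rule for the calls: active = inhibition over 29.93%, a cutoff 3 SD above the screen mean, later confirmed by dose response; inconclusive = inhibition over 29.93% but no dose response follow-up; inactive = inhibition at most 29.93% or unconfirmed.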 The list is a sample of the results. Potency and affinity values are given separately.

Assay: inhibitors of PhoP regulon expression, primary screen, Salmonella Typhimurium, GFP reporter (AID 1863);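 note: 0% = low Mg2+ inducing control and 100% = high Mg2+ repressing control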
Settings: S. Typhimurium PhoP-regulated promoter GFP reporter, 4 h; at 50 µM; stronger effect = higher value

inhibition, inactive:
CCOc1ccc(CN2CCC(n3nccc3NC(=O)c3ccccc3OC)CC2)cc1 -0.04%
CCCNC(=O)c1ccccc1NS(=O)(=O)c1ccc(OC)c(OC)c1 4.85%
CCc1cc(C(=O)N(CCCOC)c2c(N)n(Cc3ccccc3)c(=O)[nH]c2=O)sc1C -2.51%
CCOC(=O)C(C(=O)OCC)C(C(=O)OCC)N1CCOCC1 (stereo not given) 3.26%
CC1(C)NC(=O)N(CC(O)CN2C(=O)CCC2=O)C1=O (stereo not given) -6.24%
Cn1c2ccccc2c(=O)c2ccc(C#Cc3ccccn3)cc21 0.47%
COc1ccccc1N1CCN(C(c2ccccc2)c2nnnn2CCc2ccccc2)CC1 (stereo not given) 1.99%
Cc1cc(C)n(CCCNC(=O)Cn2nnnc2CN2C[C@@H](C)O[C@@H](C)C2)n1 0.46%
COc1ccccc1NS(=O)(=O)c1ccc(Cl)c(NC(=O)c2sc3cc(Cl)ccc3c2Cl)c1 5.27%
Cc1cc(SCC(=O)N/N=C/c2ccc(O)cc2O)c(C)cc1Br -6.96%
Cc1cc(SCC(=O)N/N=C/c2ccc(O)c(O)c2)c(C)cc1Br -9.61%
CCCCC(c1nnnn1C1CCCC1)N1CCN(C(=O)c2ccco2)CC1 (stereo not given) -4.03%
Cc1cc(C(=O)N/N=C/c2cc([N+](=O)[O-])ccc2O)c2ccccc2n1 18.3%
Cc1cc(C(=O)N/N=C/c2cc(Cl)cc([N+](=O)[O-])c2O)c2ccccc2n1 28.8%
O=C(Nc1ccccc1N1CCN(C(=O)c2ccc(Cl)cc2)CC1)c1cccc(F)c1 2.12%
Cc1ccc(S(=O)(=O)N2CCC(C(=O)NCCN3CCOCC3)CC2)cc1C -3.49%
O=C(c1ccc(Cl)cc1)c1ccc(Oc2cc(NN3CCCCC3)c([N+](=O)[O-])cc2[N+](=O)[O-])cc1 6.36%
CCOc1ccc(C2CC(=O)NC2=O)cc1 (stereo not given) 3.62%
O=C(NCc1nc(-c2ccc(Cl)cc2)no1)c1ccco1 -1.48%
CN1CCN(C(=O)CCN2C(=O)/C(=C\c3ccc(Cl)cc3)SC2=S)CC1 -5.92%
O=C(O)c1ccc(N2C(=O)CC(N3C(=O)/C(=C/c4ccc(Cl)cc4)SC3=S)C2=O)cc1 (stereo not given) 16%
Cc1cccc(C)c1NC(=O)CCCCCC1NC(=O)NC1C (stereo not given) 2.4%
Cc1nn(-c2ccccc2)c(N)c1Sc1ccc([N+](=O)[O-])cc1 0.62%
C=CCn1c(=NC(=O)CN2C(=O)CCC2=O)sc2cc(S(N)(=O)=O)ccc21 17%
CC1CCN(Cc2ccc(-c3nnn(CC(=O)Nc4ccccc4Cl)n3)cc2)CC1 -3.86%
COc1ccccc1N1CCN(C(=O)C(C)CS(=O)(=O)c2ccc3c(c2)NC(=O)CS3)CC1 (stereo not given) -8.13%
O=[N+]([O-])c1cccc(-c2ccn[nH]2)c1 -3.87%
O=[N+]([O-])c1cc(-c2ccn[nH]2)ccc1Cl -3.78%
Cc1cc(C(C)(C)C)ccc1OCCOCCN1CCCC1 3.82%
Cc1cc(C(C)(C)C)ccc1OCCN(C)C -7.47%
C[N+](C)(CCOc1ccccc1)Cc1ccccc1 (tested in a mixture with another compound) -8.86%
CC(C)(C)c1ccc(OCCNCc2ccccc2)cc1 -2.16%
Cc1ccccc1CSc1nnc(-c2ccncc2)n1C 1.82%
COc1ccccc1C(=O)NCCC(=O)NC(C)c1ccc(-n2ccnc2)cc1 (stereo not given) 9.9%
C[N+](C)(C)CCCCCC[N+](C)(C)C -9.93%
CCCCCC[N+](C)(C)CCSSCC[N+](C)(C)CCCCCC -6.44%
C[N+](C)(C)CCCCCCCCCC[N+](C)(C)C -6.25%
C#CC[N+](C)(C)CCCCCCCCCC 8.05%
CN1CCN(c2c(F)cc3c(=O)c(C(=O)O)cn4c3c2SCC4)CC1 -8.39%
CC1CCc2cc(F)cc3c(O)c(C(=O)NCCN(C)C)c(=O)n1c23 (stereo not given) 2.46%
CCN(CC)CCCNC(=O)c1c(O)c2cc(F)cc3c2n(c1=O)C(C)CC3 (stereo not given) 8.52%
O=C(c1cncc(Br)c1)N1CCN(S(=O)(=O)c2ccccc2C(F)(F)F)CC1 -1.26%
Cc1ccc(C(=O)N/C(=C\c2cccnc2)C(=O)N2CCCC2)cc1 -6.95%
Cc1ccc(C2=Nc3ccccc3NC(C)(c3ccc(C)o3)C2)o1 (stereo not given) -5.88%
Cc1nnsc1S(=O)c1ccc(Cl)c(Cl)c1 (stereo not given) 3.99%
N#Cc1ccccc1CSCCNC(=O)Cc1c(F)cccc1Cl -5.66%
COc1cccc(Cn2c(C3CC3)nc3ccc(NC(=O)c4ccco4)cc3c2=O)c1 -9.67%
OCc1cn(-c2ccccc2)nc1-c1ccc(Br)cc1 -1.5%
O=C(O)Cc1cn(-c2ccccc2)nc1-c1ccccc1 -1.05%
OCc1cn(-c2ccccc2)nc1-c1ccc(-c2nn(-c3ccccc3)cc2CO)cc1 14.7%
Cc1ccc(-c2nn(-c3ccccc3)cc2CSC(=N)N)cc1 2.16%
CC1=Nn2c(nc3sc4c(c3c2=O)CCCC4)SC1 -2.64%
Cc1cnc(NC(=O)c2ccncc2)s1 1.84%
C=CCOC(=O)C1=C[C@@H](c2ccc(Br)cc2)[C@H](CCCO)[C@@H](OCC)O1 -3.82%
COc1cc(NS(=O)(=O)c2ccc(NS(=O)(=O)c3ccc(C)cc3)cc2)nc(OC)n1 12.1%
COCC(=O)Nc1ccc(N2CCN(c3ccccc3)CC2)c(F)c1 21.5%
Cc1ccc(SCCc2ccc(C)nc2)cc1 9.59%
COCCCNC(=S)NNC(=O)c1ccccn1 8.59%
CCNC(=S)NNC(=O)c1ccccc1Cl 8.03%
C=CCOC(=O)C1=C(C)NC(SCC(=O)Nc2nccs2)=C(C#N)C1c1cccs1 (stereo not given) -14.1%
CCOC(=O)Cn1cnc2sc(C(=O)OC)c(C)c2c1=O -1.36%
O=C(Nc1ncc([N+](=O)[O-])s1)c1ccccc1Br -1.22%
O=C(Nc1ccc(Cl)c(Cl)c1)Nc1ccccc1C(=O)O 4.95%
O=C(CCS(=O)(=O)c1ccccc1)Nc1ncc([N+](=O)[O-])s1 11.2%
Cc1ccc(NC(=O)Nc2ccccc2)cc1[N+](=O)[O-] -2.21%
O=C(Nc1ccc(Cl)c(Cl)c1)Nc1ccccn1 8.31%
O=C(Nc1ccccc1)Nc1ccc(F)c([N+](=O)[O-])c1 8.9%
CCN(CC)P(=O)(c1ccccc1)c1c(C)nc2ccccn12 (stereo not given) -1.09%
CC12CCC(C(=O)NC3CCCC3)(CC1=O)C2(C)C (stereo not given) -12.7%
COc1ccc(-c2nnn(CC(=O)N(CC3CCCO3)C(C(=O)NC(C)(C)C)c3ccco3)n2)cc1OC (stereo not given) 2.77%
COCCCNC(=O)CN(c1cc(Cl)cc(Cl)c1)S(C)(=O)=O -4.71%
N#CCOc1nc(N2CCOCC2)nc(N2CCOCC2)n1 -1.4%
COc1ccc(CN(CC(=O)NCC2CCCO2)C(=O)CNS(=O)(=O)c2ccc(C)cc2)cc1 (stereo not given) -1.33%
CC(NC(=O)C1CCN(S(=O)(=O)c2ccc3nc4c(c(C(=O)O)c3c2)CCCC4)CC1)c1ccccc1 (stereo not given) -8.3%
CCN(CC)S(=O)(=O)c1ccc(OC)c(NS(=O)(=O)Cc2ccccc2)c1 6.46%
O=C(O)c1cccc(Nc2ncnc3sccc23)c1 -0.32%
COc1ccccc1N1CCN(CC(=O)c2c(C)[nH]c3cc(C)ccc23)CC1 -0.55%
CC(C)c1nnc(NC(=O)c2ccc(S(=O)(=O)N3CCOCC3)cc2)s1 -9.01%
O=C(NCCC1=CCCCC1)c1ccc2c(c1)N(Cc1ccccc1)C(=O)CS2 6.9%
CCOC(=O)c1ccc2c(c1)n(CC)c(/C=C/N(C)c1ccccc1)[n+]2CC -11%
CCn1c(/C=C/N(C)c2ccccc2)[n+](CC)c2ccc(Cl)cc21 -2.39%
COc1ccc(C(=O)N2CCN(Cc3ccccc3)CC2)cc1[N+](=O)[O-] -3.7%
O=C(NCCCn1ccnc1)c1ccc(Br)cc1 12.6%
Oc1c(I)cc(I)c2cccnc12 -1.32%
Oc1c(Cl)cc(CN2CCCCC2)c2cccnc12 14.1%
O=C(Oc1c(Cl)cc(Cl)c2cccnc12)c1cccs1 14.3%
Cc1ccc(S(=O)(=O)Nc2ccc(O)c3cccnc23)cc1 6.3%
O=C(Oc1ccc(Cl)c2cccnc12)c1ccco1 19.6%
Clc1cc2cccnc2c2ccccc12 2.15%
O=c1oc2ccccc2c(O)c1Cc1cc(Cl)c2cccnc2c1O -10%
Cc1ccc(S(=O)(=O)Nc2ccc(O)c3ncccc23)cc1 10.5%
CCC(=O)c1cc2c(cc1NC(=O)c1ccccc1)OCCO2 5.62%
CN(C)S(=O)(=O)c1ccc(N2CCCC2)c(C(=O)Nc2nc(-c3ccc(F)c(F)c3)cs2)c1 3.09%
Cc1ccc(CN2C(=O)NC(Cc3c[nH]c4ccccc34)C2=O)cc1 (stereo not given) 4.26%
COC(=O)c1cc(NC(=O)CC2SCCNC2=O)cc(C(=O)OC)c1 (stereo not given) -10.7%
